Assay results: PubChem BioAssay (NCATS)
Values joined by “and” are separate entries in the source; they are usually repeats but may differ in a detail not shown here. Identical values can stand only once. Records with an inconclusive call do not appear. Active and inactive are the calls of the source. Calls follow the shape of the dose curve; as a rule, active = well fitted curve in the direction sought with a large enough effect; inconclusive = small, poorly fitted or top-dose-only effect, or another doubt; inactive = no such curve, though single readings can be large; an effect the other way counts as inactive or inconclusive.

Assays:
[1] = qHTS assay for measurement of the activity of small molecule inhibitors on Zika virus induced Caspase-3 activity in human astrocytoma cells (AID 1224859)
Procedure, shortened: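 Caspase activation in ZIKV-infected SNB-19 cells (2 FFU/cell, 6 h) measured by Caspase-Glo 3/7 luminescence after 30 min RT; compound pre-incubated 1 h; normalised to uninfected and infected controls.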

[2] = qHTS Screen of the MIPE 4.0 Collection Against Ewings Sarcoma (TC71) (AID 1259253); also: nearly all actives have a fitted effect of over 40% in size; also: potency is read from the fitted curve at half-maximal effect
Procedure, shortened: (§1)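 After a 4 h attachment period in RPMI/5% FBS, cells were pin-dosed with test compounds; DMSO served as negative and 9.2 uM bortezomib (final) as positive control. Luminescent CellTiter-Glo signal at 48 h defined viability.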

[3] = qHTS Screen of the MIPE 4.0 Collection Against Ewings Sarcoma (EW8) (AID 1259255); also: nearly all actives have a fitted effect of over 35% in size; also: potency is read from the fitted curve at half-maximal effect
Procedure, shortened: as §1

[4] = qHTS Screen of the MIPE 4.0 Collection Against Ewings Sarcoma (TC32) (AID 1259256); also: nearly all actives have a fitted effect of over 45% in size; also: potency is read from the fitted curve at half-maximal effect
Procedure, shortened: as §1

[5] = P-glycoprotein substrates identified in KB-8-5-11 adenocarcinoma cell line, qHTS therapeutic library screen (AID 1346987); also: nearly all actives have a fitted effect of over 65% in size; also: potency is read from the fitted curve at half-maximal effect
Procedure, shortened: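 In this qHTS, P-gp-rich KB-8-5-11 cells received library compounds across a concentration range. Viability was quantified by luminescence after 72 h at 37 degree C.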

[6] = NS1 protein of Zika virus - qHTS assay to identify small molecule inhibitors in human HEK 293 cells (AID 1347053); also: nearly all actives have a fitted effect of over 55% in size; also: potency is read from the fitted curve at half-maximal effect
Procedure, shortened: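 Compound-treated (1 h pre-infection) HEK 293 cells infected with ZIKV MR766, MOI = 0.5; after 24 h at 37 C, NS1 read by TR-FRET; data normalized to uninfected and infected controls.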

[7] = qHTS Screen of the MIPE 4.0 Collection Against Ewings Sarcoma (RDES) (AID 1259252); also: potency is read from the fitted curve at half-maximal effect; nearly all actives have a fitted effect of over 35% in size
Procedure, shortened: as §1

[8] = Identifying Small Molecule Inhibitors of Pancreatic Cancer Stem Cells (SN12C, Adherent) (AID 1259358);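 also: cell survival measured after 48 h of compound exposure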; also: potency is read from the fitted curve at half-maximal effect
Procedure, shortened: (§2)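 Adherent (2D) versus sphere (3D) formats; spheres generated 14 d in SCM beforehand. Compound transferred by pin tool after 4 h, 48 h incubation, CellTiter-Glo endpoint.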

[9] = Identifying Small Molecule Inhibitors of Pancreatic Cancer Stem Cells (Panc1, Spheroid) (AID 1259359);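 also: potency is read from the fitted curve at half-maximal effect; compound exposure lasted 48 h before reading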
Procedure, shortened: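 Monolayer and spheroid cultures are compared. Spheroids form over 14 days in stem cell medium on hydrogel-coated low-attachment plates, then are exposed to compound for 48 h before CellTiter-Glo luminescence.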

[10] = Identifying Small Molecule Inhibitors of Pancreatic Cancer Stem Cells (SN12C, Spheroid) (AID 1259360); details: Potency: SN12C spheroid viability; also: potency is read from the fitted curve at half-maximal effect
Procedure, shortened: (§3)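 Viability is scored by CellTiter-Glo luminescence 48 h after dosing, expressed as percent activity against vehicle and no-cell references. Spheroid formats rely on cells cultured 14 days in stem cell media beforehand.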

[11] = Identifying Small Molecule Inhibitors of Pancreatic Cancer Stem Cells (Panc1, Adherent) (AID 1259362); details: Potency: viability; also: potency is read from the fitted curve at half-maximal effect
Procedure, shortened: as §2

[12] = P-glycoprotein substrates identified in KB-3-1 adenocarcinoma cell line, qHTS therapeutic library screen (AID 1346986); also: nearly all actives have a fitted effect of over 60% in size;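 also: potency is read from the fitted curve at half-maximal effect; potency is for cytotoxicity meaning loss of cell viability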
Procedure, shortened: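 Dose-response cytotoxicity, KB-3-1 vs P-gp-high KB-8-5-11, no colchicine in assay medium. Read: CellTiter-Glo at 72 h.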

[13] = Identifying Small Molecule Inhibitors of Pancreatic Cancer Stem Cells (A278, Adherent) (AID 1259361);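 also: viability read after 48 h compound exposure; nearly all actives have a fitted effect of over 35% in size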
Procedure, shortened: as §2

[14] = Identifying Small Molecule Inhibitors of Pancreatic Cancer Stem Cells (A2780, Spheroid) (AID 1259357); details: Potency: A2780 spheroid viability;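 also: potency is read from the fitted curve at half-maximal effect; compound exposure lasted 48 h before the ATP luminescence read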
Procedure, shortened: as §3

[15] = qHTS assay to identify small molecule inhibitors of chordoma cells - UCH-1 (AID 1259355); also: nearly all actives have a fitted effect of over 55% in size
Procedure, shortened: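 800 cells/well, overnight attach; compounds pinned at 15 concs, then auranofin/camptothecin/doxorubicin/rubitecan/topotecan combo added; 48hr 37 C, 5% CO2; CellTiter-Glo, 30min RT, luminescence.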

Nc1ncnc2c1c(-c1cccc(OCc3ccccc3)c1)cn2C1CC(CN2CCCC2)C1 (centres undefined)
inactive: Potency [1] | Potency [6]
active: Potency [2] 5260 nM | Potency [3] 16600 nM | Potency [4] 5260 nM | Potency [5] 16.6 µM and 6.51 µM

NC(=O)c1c(OCc2c(F)cc(Br)cc2F)nsc1NC(=O)NCCCCN1CCCC1
inactive: Potency [1] | Potency [6]
active: Potency [2] 18700 nM | Potency [3] 9350 nM | Potency [4] 14800 nM | Potency [5] 18.4 µM

CC[C@@]1(O)C(=O)OCc2c1cc1n(c2=O)Cc2cc3cc(O)ccc3nc2-1
active: Potency [2] 11.8 nM | Potency [3] 13.2 nM | Potency [4] 3.3 nM | Potency [5] 1.16 µM and 1.05 µM | Potency [6] 33.2 nM
inactive: Potency [1]

CC(NCc1ccc2c(c1)nc(NC(=O)c1ccc(-c3cn[nH]c3)s1)n2CC(C)(C)O)C(C)(C)C (centres undefined)
active: Potency [7] 469 nM | Potency [2] 332 nM | Potency [3] 469 nM | Potency [4] 372 nM | Potency [8] 296 nM | Potency [9] 166 nM | Potency [10] 469 nM | Potency [11] 264 nM | Potency [6] 4690 nM

COc1cc(C(=O)N2CCC(N3CCN(C)CC3)CC2)ccc1Nc1ncc2c(n1)N(C)c1ccccc1C(=O)N2C
active: Potency [7] 13200 nM | Potency [2] 4690 nM | Potency [3] 9350 nM | Potency [4] 4180 nM

Nc1nc(NCCNc2ncc(-n3ccnc3)c(-c3ccc(Cl)cc3Cl)n2)ccc1[N+](=O)[O-]
inactive: Potency [1] | Potency [2] | Potency [3] | Potency [12] | Potency [5] | Potency [6]
active: Potency [4] 9350 nM

Cc1cc(Nc2cc(N3CCN(C)CC3)nc(C=Cc3ccccc3)n2)n[nH]1
inactive: Potency [1] | Potency [10]
active: Potency [2] 2410 nM | Potency [3] 1710 nM | Potency [4] 2410 nM | IC50 (viability decrease) [13] 2350 nM | Potency [5] 6.05 µM | Potency [6] 21500 nM

Cc1nc(N)ncc1-c1nc(N2CCOCC2)c2sc(C(C)(C)O)cc2n1
active: Potency [2] 5900 nM | Potency [3] 6620 nM | Potency [4] 2350 nM | Potency [12] 1030 nM | Potency [5] 1.48 µM and 1.64 µM
inactive: Potency [1]

CS(=O)(=O)N1CCN(Cc2cc3nc(-c4cccc5[nH]ncc45)nc(N4CCOCC4)c3s2)CC1
inactive: Potency [1]
active: Potency [2] 5900 nM | Potency [4] 418 nM | IC50 (viability decrease) [13] 372 nM | Potency [11] 590 nM | Potency [6] 4690 nM

CC1(C)CCC(c2ccc(Cl)cc2)=C(CN2CCN(c3ccc(C(=O)NS(=O)(=O)c4ccc(N[C@H](CCN5CCOCC5)CSc5ccccc5)c(S(=O)(=O)C(F)(F)F)c4)cc3)CC2)C1
active: Potency [7] 26400 nM | Potency [2] 18700 nM | Potency [3] 29600 nM | Potency [4] 5260 nM | Potency [14] 20900 nM | Potency [10] 16600 nM | IC50 (viability decrease) [13] 23500 nM
inactive: Potency [5] | Potency [6]

CC(C)C[C@H](NC(=O)CNC(=O)c1cc(Cl)ccc1Cl)B(O)O
active: Potency [2] 332 nM | Potency [3] 148 nM | Potency [4] 469 nM | Potency [9] 93.5 nM | Potency [10] 83.3 nM | IC50 (viability decrease) [13] 16.6 nM | Potency [11] 187 nM | Potency [5] 1.32 µM | Potency [6] 418 nM
inactive: Potency [1]

O=C(c1cncc(Br)c1)N1CCC(N2CCCC2)CC1
inactive: Potency [1] | Potency [2] | Potency [4] | Potency [12] | Potency [5]

Cc1ccc(CN2CCNCC2)cc1NC(=O)CNc1ccc(F)c(F)c1
active: Potency [2] 5260 nM | Potency [4] 13200 nM
inactive: Potency [1] | Potency [12] | Potency [5] | Potency [6]

Clc1cccc(-c2nnnn2Cc2cccnc2)c1Cl
inactive: Potency [1] | Potency [2] | Potency [3] | Potency [4] | Potency [12] | Potency [5] | Potency [6]

C[C@]12CC[C@H](O)CC1=CCC1C2CC[C@]2(C)C(n3cnc4ccccc43)=CCC12 (some centres undefined)
inactive: Potency [1] | Potency [2] | Potency [3] | Potency [4] | Potency [5] | Potency [6]

COc1cc(C(=O)NS(=O)(=O)c2ccccc2C)ccc1Cc1cn(C)c2ccc(NC(=O)OC3CCCC3)cc12
inactive: Potency [15] | Potency [6]
active: Potency [7] 23500 nM | Potency [2] 23500 nM | Potency [3] 16600 nM | Potency [4] 18700 nM

CC(C)(O)CCc1ccc(OCc2cc(-c3cccc(OC(F)F)c3)c3ncccc3c2)cc1
inactive: Potency [1] | Potency [2] | Potency [3] | Potency [4] | Potency [8]

CCNC(=O)Nc1ccc2ncc(Nc3ccc(C)cc3)nc2n1
active: Potency [2] 2960 nM | Potency [3] 2960 nM | Potency [4] 1320 nM
inactive: Potency [1] | Potency [12] | Potency [5] | Potency [6]
